High-throughput results as filed in PubChem BioAssay.
A selection: hits, their analogues and other compounds. The true share with any hit is near 14%.
4-MU autofl = compounds fluorescent in 4-MU spectral region; compound autofluorescence, 340/450 nm, 4-MU equivalents; active compounds read high; max dye-equivalent concentration, M; 59,000 tested, 11% active; AID 589; in the data active = max dye-equivalent concentration above about 10 nM; inconclusive = mostly about 1.1 nM to 9.6 nM
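Compounds in 100 mM Tris, pH 8.0, incubated 15 min at room temperature, then fluorescence read at 340 nm excitation/450 nm emission. Signal converted to 4-MU dye-equivalent concentration using an on-plate six-point 4-MU standard curve.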
CRE-bla Fsk = CRE-bla signaling modulation under forskolin stimulation; CHO CRE-bla reporter (cAMP response element driving beta-lactamase), forskolin EC10, beta-lactamase ratio; Potency, µM (titrated, usually from 38.2 µM), inactives show at the top dose activity change, negative = inhibition, usual class: activators; 71,000 tested, 2.5% active; active = well fitted activation curve with a large enough effect in the signal ratio, with a control signal flat, not every such curve was filed as active; inconclusive = small, poorly fitted or top-dose-only effect, or effect the other way, or a change in a side signal; the % refers to the signal ratio; note: potency is the fitted concentration of half-maximal effect; % of control where 0% means no effect
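AC50 values, positive or negative, reflect shifts in EC10 NKH 477-induced CRE-bla reporter activity in CHO cells. Incubation lasted 3 h at 37 °C before CCF4 substrate (2 h, room temperature) and ratiometric 460/530 nm reading.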
A350 autofl = A350 region autofluorescence; 59,000 tested, 11% active; Compound autofluorescence, 340/450 nm, Alexa 350 dye-equivalents; active compounds read high; max dye-equivalent concentration, M; AID 590; in the data active = max dye-equivalent concentration above about 10 nM; inconclusive = mostly about 1.1 nM to 9.6 nM
HADH2 inhib = blocks human hydroxyacyl-CoA dehydrogenase type II; Potency, µM (series often up to 57.1 µM), for inactives: top-dose activity change, negative = inhibition, most hits filed as inhibitors; 73,000 tested, 3.4% active; Q99714; recombinant HADH2, NADH fluorescence, beta-hydroxybutyryl-CoA; note: potency is the fitted concentration of half-maximal effect; % is set by controls: 0 for no effect and ±100 for the full control effect; nearly all actives have a fitted effect of over 60% in size
Target sequence (Q99714 whole entry, looked up, one chain of several): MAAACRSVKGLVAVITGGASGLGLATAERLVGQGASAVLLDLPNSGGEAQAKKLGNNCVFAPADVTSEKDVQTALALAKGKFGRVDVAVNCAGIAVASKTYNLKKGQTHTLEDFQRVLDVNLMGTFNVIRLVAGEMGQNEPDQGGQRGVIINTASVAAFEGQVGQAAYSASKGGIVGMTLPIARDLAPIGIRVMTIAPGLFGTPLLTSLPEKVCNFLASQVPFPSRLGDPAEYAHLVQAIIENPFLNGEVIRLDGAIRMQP
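Read-out: 360 nm excitation, 450 nm emission, kinetic over 4 min. Conditions: His-tagged human HADH2 20 nM, pH 9.0 Tris with Tween-20, 1 mM NAD+, 90 uM beta-hydroxybutyryl-CoA.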
HSD17B inh = blocks hydroxysteroid 17-beta dehydrogenase activity. 75,000 tested, 7.6% active. AID 893. Potency, µM (doses to about 57.1 µM), for the others: at the highest dose activity change, negative = inhibition, hits mostly inhibitors. recombinant HSD17B10, NADH fluorescence kinetic;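 note: the protocol describes HADH2 (HSD17B10) and not the HSD17B4 of the title; potency is the fitted concentration of half-maximal effect; % is set by controls: 0 for no effect and ±100 for the full control effect; nearly all actives have a fitted effect of over 70% in size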
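His-tagged E. coli-expressed HADH2 at 20 nM in 100 mM Tris-HCl pH 9.0 with 0.01 % Tween-20, preincubated 15 min with compound at room temperature. Reaction with 1 mM NAD+ and 90 uM beta-hydroxybutyryl coenzyme A; NADH fluorescence (360/450 nm) read kinetically over 4 min, last minus first point.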
AID923 = qHTS Assay for Allosteric/Competitive Inhibitors of Caspase-1: Spectroscopic Profiling in AFC Spectral Region. compound fluorescence, AFC spectral region (405/520 nm). Potency, µM (titrated, usually from 57.5 µM), for inactives: at the top dose fluorescence increase, most hits filed as activators. 75,000 tested, 1.1% active; note: potency is the fitted concentration of half-maximal effect; 0% is about no effect
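Titrations up to 57 uM read every 20 sec for 3 min (405/520 nm) with 50 nM caspase 1 and 5 uM Ac-WEHD-AFC, pH 7.5 HEPES buffer. Fluorescence-vs-time intercept gave baseline, scaled against on-plate AFC standard.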
* = called active by the depositor; ! = not active in a repeat; [ ] = remark or other dose. Unless noted, calls come from the whole dose curve; as a rule, active = well fitted curve in the direction sought with a large enough effect; inconclusive = small, poorly fitted or top-dose-only effect, or another doubt; inactive = no such curve, though single readings can be large; an effect the other way counts as inactive or inconclusive.

Screening COc1ccc2[nH]c(=O)c(CN(CC3CCCO3)C(=O)Nc3ccc(F)cc3)cc2c1 (stereo not drawn) returned 4-MU autofl 1.01e-07M*, CRE-bla Fsk 18.0%, A350 autofl 1.22e-07M*, HADH2 inhib -17.1%, HSD17B inh 25.1µM* and AID923 -2.3%.
OC[C@H]1NC[C@@H](O)[C@@H](O)[C@H]1O was read as CRE-bla Fsk 1.3%, HADH2 inhib -2.0%, HSD17B inh -18.4% and AID923 -2.4%.
For COc1ccccc1N1CC(O)=C(c2nc3ccccc3c(=O)[nH]2)C1=N the results were 4-MU autofl inconclusive, CRE-bla Fsk 18.1%, A350 autofl 1.12e-08M*, HADH2 inhib 235.3%, HSD17B inh 31.6µM* and AID923 0.9%.
CN(CCc1ccccn1)c1ccc2c(c1)C(=O)c1ccccc1-2 was read as 4-MU autofl inactive, CRE-bla Fsk 5.3%[7.6 µM], A350 autofl inactive, HADH2 inhib 2.6%[11.4 µM], HSD17B inh 3.7%[11.4 µM] and AID923 -1.1%[11.5 µM].
CCNC(=O)CSc1nc2cc(OC)c(OC)cc2c(=O)n1CCC1=CCCCC1 was read as 4-MU autofl inactive, CRE-bla Fsk 20.0%, A350 autofl inconclusive, HADH2 inhib -19.4%, HSD17B inh -4.6% and AID923 -0.2%.
Screening CN(C)C1CCN(C(=O)c2ccc(-n3c(=O)c(=O)[nH]c4ccccc43)cc2)C1 (stereo not drawn) returned HADH2 inhib -9.6%, HSD17B inh -2.2% and AID923 4.3%.
For CC1(C)NC(=O)N(CCCSc2ccc(Cl)cc2)C1=O the results were 4-MU autofl inactive, CRE-bla Fsk -6.6%, A350 autofl inactive, HADH2 inhib 5.3%, HSD17B inh 6.7% and AID923 -1.9%.
`COc1ccc(-c2cc(C(F)(F)F)n3nc(C(=O)N4CCCC4)cc3n2)cc1` gave CRE-bla Fsk 14.2%, HADH2 inhib 6.0%, HSD17B inh 7.94µM* and AID923 0.0%.
Screening O=C(CSc1ncccc1-c1nc2ccccc2[nH]1)N1CCN(c2ccccc2F)CC1 returned 4-MU autofl 1.35e-08M*, CRE-bla Fsk -1.6%, A350 autofl 1.4e-08M*, HADH2 inhib 6.8%, HSD17B inh -29.6% and AID923 1.5%.
CC1CN(C2CCN(C(=O)c3ccccc3Cl)CC2)CC(C)O1 (stereo not drawn) was read as 4-MU autofl inactive and A350 autofl inactive.
For Cn1c(C(=O)NCCN2CCN(Cc3ccccc3)CC2)cc2c(=O)n(C)c3ccccc3c21 the results were CRE-bla Fsk 7.4%, HADH2 inhib 9.5%, HSD17B inh -18.1% and AID923 4.1%.
`N[C@H](C(=O)O)[C@@H](O)c1cnc[nH]1` gave 4-MU autofl inactive, CRE-bla Fsk -2.6%[7.6 µM], A350 autofl inactive, HADH2 inhib -2.0%[11.4 µM], HSD17B inh 4.0%[11.4 µM] and AID923 -0.7%[11.5 µM].
Cc1cc(=O)oc2cc(OCC(=O)OCC(=O)N3CCc4ccccc43)ccc12 was read as 4-MU autofl 1.59e-08M*, CRE-bla Fsk 8.7%, A350 autofl 2.12e-08M*, HADH2 inhib 3.6%, HSD17B inh 479.0% and AID923 1.6%.
For C[C@H]1[C@H](O)[C@@H](C)C=CC=CC=CC=CC=CC=CC=C[C@H](O[C@@H]2O[C@@H](C)[C@H](O)[C@@H](N)[C@@H]2O)C[C@@H]2O[C@](O)(C[C@@H](O)C[C@@H](O)[C@@H](O)CC[C@@H](O)C[C@@H](O)CC(=O)O[C@H]1C)C[C@H](O)[C@H]2C(=O)O the results were 4-MU autofl inactive, CRE-bla Fsk -0.2%[7.6 µM], A350 autofl inactive, HADH2 inhib 0.8%[11.4 µM], HSD17B inh 3.16µM* and AID923 -1.1%[11.5 µM].
`C=CCOCC/C=C1/c2ccccc2C(OC)C1C` (stereo not drawn) gave HADH2 inhib -1.7%[11.4 µM], HSD17B inh 1.9%[11.4 µM] and AID923 -1.6%[11.5 µM].
COC(=O)c1sccc1NC(=O)CSc1nnnn1-c1ccccc1F was read as 4-MU autofl 1.88e-06M*, CRE-bla Fsk 25.7%, A350 autofl 2.37e-06M*, HADH2 inhib 1.3%, HSD17B inh 2.6% and AID923 0.4%.
`CC(C)C(=O)Cc1ccc2ccccc2n1` gave 4-MU autofl inconclusive, CRE-bla Fsk 4.0%[7.6 µM], A350 autofl inconclusive, HADH2 inhib 4.8%[11.4 µM], HSD17B inh -1.8%[11.4 µM] and AID923 1.8%[11.5 µM].
`COC(=O)CCN(c1ccccc1)S(=O)(=O)c1ccc(OC)cc1` gave 4-MU autofl inconclusive, CRE-bla Fsk -7.5%, A350 autofl 1.07e-08M*, HADH2 inhib 5.5%, HSD17B inh 10.0% and AID923 -0.7%.
`CC(C)NC(=O)CN1CCN(c2ncccn2)CC1` gave 4-MU autofl inactive, CRE-bla Fsk 8.9%, A350 autofl inactive, HADH2 inhib -3.3%, HSD17B inh 1.9% and AID923 1.4%.
O=C(CN1C(=O)c2ccccc2C1=O)OCC(=O)N1CCc2ccccc2C1 was read as 4-MU autofl inconclusive, CRE-bla Fsk inconclusive, A350 autofl inconclusive, HADH2 inhib 10.2%, HSD17B inh -2.6% and AID923 -0.6%.
Screening O=C(NC(C(=O)c1ccccc1)N1CCCCC1)c1ccccc1 (stereo not drawn) returned HADH2 inhib 1.4%, HSD17B inh -2.6% and AID923 -0.7%.
For COc1ccc2[nH]c3c(=O)n(CCCCC(=O)N4CCC(C(N)=O)CC4)c(=S)[nH]c3c2c1 the results were 4-MU autofl 4.56e-08M*, CRE-bla Fsk -12.5%, A350 autofl 1.04e-08M*, HADH2 inhib -23.5%, HSD17B inh inconclusive and AID923 1.0%.
Screening CO[C@H]1[C@@H](OC(N)=O)[C@H](O)[C@@H](Oc2ccc3c(O)c(NC(=O)c4ccc(O)c(CC=C(C)C)c4)c(=O)oc3c2C)OC1(C)C returned 4-MU autofl 2.96e-07M*, CRE-bla Fsk -12.7%[17.1 µM], A350 autofl 2.67e-07M*, HADH2 inhib 9.9%[25.6 µM], HSD17B inh -1.0%[25.6 µM] and AID923 11.2%[25.7 µM].
CCOC(=O)c1ccc(NC(=O)Cn2nnc(-c3ccccc3)n2)cc1 was read as 4-MU autofl inactive, CRE-bla Fsk -24.7%, A350 autofl inactive, HADH2 inhib 13.1%, HSD17B inh 1.4% and AID923 0.1%.
`O=c1[nH]c2cc3c(cc2cc1CN(CC1CCCO1)S(=O)(=O)c1ccc(Cl)cc1)OCCO3` (stereo not drawn) gave 4-MU autofl 1.14e-07M*, CRE-bla Fsk -1.2%, A350 autofl 1.03e-07M*, HADH2 inhib 0.8%, HSD17B inh 12.6µM* and AID923 10.4%.
For CO[C@H]1COC(=O)[C@@H](Cc2ccccc2)NC(=O)[C@@H](C)COC(=O)C/C=C\[C@@H]1C the results were HADH2 inhib -8.7%[11.4 µM], HSD17B inh -0.8%[11.4 µM] and AID923 -1.3%[11.5 µM].
O=C(COc1ccc(S(=O)(=O)NC2CCCC2)cc1)N1CCCCCC1 was read as 4-MU autofl inactive, CRE-bla Fsk 1.1%, A350 autofl inactive, HADH2 inhib 0.7%, HSD17B inh -8.5% and AID923 -1.8%.
For Cc1cc(NC(=O)c2ccc3nc(-c4ccccc4)c(-c4ccccc4)nc3c2)no1 the results were 4-MU autofl 9.04e-08M*, CRE-bla Fsk inconclusive, A350 autofl 8.46e-08M*, HADH2 inhib -6.4%, HSD17B inh 2.3% and AID923 0.2%.
For Cc1cc(-n2c(C)cc(C(=O)COc3ccc4ccc(=O)oc4c3)c2C)no1 the results were 4-MU autofl 4.23e-07M*, CRE-bla Fsk -11.5%, A350 autofl 6.95e-07M*, HADH2 inhib 128.4%, HSD17B inh inconclusive and AID923 3.5%.
`C[C@@H](C(=O)O)c1cccc(C(=O)c2ccccc2)c1` gave 4-MU autofl 1.36e-08M*!, CRE-bla Fsk -6.5%[17.1 µM], A350 autofl 1.93e-08M*!, HADH2 inhib -1.7%[25.6 µM], HSD17B inh 3.0%[25.6 µM] and AID923 -0.4%[25.7 µM].
Screening O=C1CC(NCc2ccc3c(c2)OCO3)C(=O)N1CCc1ccccc1 (stereo not drawn) returned HADH2 inhib -7.4%, HSD17B inh 7.7% and AID923 2.2%.
